From PubChem BioAssay AID1159580 (chemical genetic matrix, 2015)
Screen size: about 5,500 compounds; about 2,000 (36%) were called active. Another 18% or so got no clear call; they are omitted. Some of the results follow. Values without a mark were called inactive. No stated cut-off is given here; in the data, active means normalized growth mostly below about 0.91 (no sharp cut-off); inconclusive means no clear call, values can overlap the other calls; inactive means mostly above about 0.92.

Assay: chemical genetic growth profiling, strain panel (AID 1159580);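 further: tested at 20 µM; growth read once vehicle control cultures reached saturation at 30 °C; 1 = growth at the plate median or of vehicle wells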
Details: S. cerevisiae deletion strains, growth OD

For `Oc1ccc2c3c1O[C@H]1c4[nH]c5ccccc5c4C[C@@]4(O)C(C2)N(CC2CC2)CCC314` (stereo not given in full), which normalized growth (locus YAL013W, strain DEP1, stronger effect = lower value) is on record?
The normalized growth was 0.989.

What about the normalized growth (locus YAL040C, strain CLN3, stronger effect = lower value) of the same molecule?
Its normalized growth is 1.

What about the normalized growth (locus YCL061C, strain MRC1 (second series), stronger effect = lower value) of the same molecule?
Its normalized growth is 1.01.

And the normalized growth (locus YDR363W, strain ESC2, stronger effect = lower value)?
The normalized growth was 1.02.

What about the normalized growth (locus YER002W, strain NOP16, stronger effect = lower value) of the same molecule?
The normalized growth was 1.02.

And the normalized growth (locus YGR078C, strain PAC10, stronger effect = lower value)?
Its normalized growth is 1.02.

What about the normalized growth (locus YMR263W, strain SAP30, stronger effect = lower value) of the same molecule?
The normalized growth was 1.01.

What about the normalized growth (locus YMR307W, strain GAS1, stronger effect = lower value) of the same molecule?
Its normalized growth is 0.993.

And the normalized growth (locus YNL175C, strain NOP13, stronger effect = lower value)?
The normalized growth was 1.02.

What about the normalized growth (locus YNL197C, strain WHI3, stronger effect = lower value) of the same molecule?
The normalized growth was 1.

What about the normalized growth (locus YNL224C, strain SQS1, stronger effect = lower value) of the same molecule?
The normalized growth was 1.01.

What about the normalized growth (locus YNL322C, strain KRE1, stronger effect = lower value) of the same molecule?
Its normalized growth is 0.999.

What about the normalized growth (locus YOR083W, strain WHI5 (second series), stronger effect = lower value) of the same molecule?
Its normalized growth is 1.01.

And the normalized growth (locus YPL055C, strain LGE1, stronger effect = lower value)?
The normalized growth was 0.987.

Which results are given for `Fc1ccc(NC(=S)N2CCCN(Cc3ccc(Cl)cc3Cl)CC2)cc1`?
normalized growth (locus YAR019C, strain CDC15, stronger effect = lower value): 0.989; normalized growth (locus YBL105C, strain PKC1, stronger effect = lower value): 0.984; normalized growth (locus YBR135W, strain CKS1, stronger effect = lower value): 0.992; normalized growth (locus YBR136W, strain MEC1, stronger effect = lower value): 0.985; normalized growth (locus YBR160W, strain CDC28, stronger effect = lower value): 0.982; normalized growth (locus YDL017W, strain CDC7, stronger effect = lower value): 0.982; normalized growth (locus YDL028C, strain MPS1, stronger effect = lower value): 0.99; normalized growth (locus YDL101C, strain DUN1, stronger effect = lower value): 0.985; normalized growth (locus YDL108W, strain KIN28, stronger effect = lower value): 0.992; normalized growth (locus YDL132W, strain cdc53, stronger effect = lower value): 0.989; normalized growth (locus YDL214C, strain PRR2, stronger effect = lower value): 0.987; normalized growth (locus YDR052C, strain DBF4, stronger effect = lower value): 0.986; normalized growth (locus YDR054C, strain cdc34, stronger effect = lower value): 0.982; normalized growth (locus YDR226W, strain ADK1, stronger effect = lower value): 0.973; normalized growth (locus YDR477W, strain SNF1, stronger effect = lower value): 1; normalized growth (locus YER123W, strain YCK3, stronger effect = lower value): 1.02; normalized growth (locus YER133W, strain GLC7, stronger effect = lower value): 1; normalized growth (locus YFL009W, strain cdc4, stronger effect = lower value): 0.992; normalized growth (locus YFL029C, strain CAK1, stronger effect = lower value): 0.979; normalized growth (locus YFR003C, strain YPI1, stronger effect = lower value): 0.984; normalized growth (locus YFR019W, strain FAB1, stronger effect = lower value): 0.998; normalized growth (locus YFR028C, strain CDC14, stronger effect = lower value): 0.997; normalized growth (locus YGR040W, strain KSS1, stronger effect = lower value): 1.01; normalized growth (locus YGR052W, strain FMP48, stronger effect = lower value): 1.09; normalized growth (locus YGR092W, strain DBF2, stronger effect = lower value): 1.01; normalized growth (locus YHR030C, strain SLT2, stronger effect = lower value): 0.903; normalized growth (locus YHR079C, strain IRE1, stronger effect = lower value): 0.964; normalized growth (locus YHR082C, strain KSP1, stronger effect = lower value): 1.15; normalized growth (locus YHR205W, strain SCH9, stronger effect = lower value): 0.989; normalized growth (locus YIL147C, strain SLN1, stronger effect = lower value): 0.977; normalized growth (locus YJL095W, strain BCK1, stronger effect = lower value): 1.02; normalized growth (locus YJL128C, strain PBS2, stronger effect = lower value): 0.959; normalized growth (locus YJL157C, strain FAR1, stronger effect = lower value): 1.01; normalized growth (locus YJR016C, strain ILV3, stronger effect = lower value): 0.992; normalized growth (locus YJR066W, strain TOR1 (second series), stronger effect = lower value): 0.966; normalized growth (locus YJR066W, strain TOR1, stronger effect = lower value): 1.11; normalized growth (locus YKL048C, strain ELM1, stronger effect = lower value): 0.981; normalized growth (locus YKL067W, strain YNK1, stronger effect = lower value): 0.989; normalized growth (locus YKL101W, strain HSL1, stronger effect = lower value): 0.987; normalized growth (locus YKL193C, strain SDS22, stronger effect = lower value): 0.994; normalized growth (locus YKL203C, strain TOR2, stronger effect = lower value): 1.05; normalized growth (locus YLR113W, strain HOG1, stronger effect = lower value): 0.821 (active); normalized growth (locus YLR133W, strain CKI1, stronger effect = lower value): 1.01; normalized growth (locus YLR403W, strain SFP1, stronger effect = lower value): 1.01; normalized growth (locus YML070W, strain DAK1, stronger effect = lower value): 1; normalized growth (locus YMR001C, strain CDC5, stronger effect = lower value): 0.992; normalized growth (locus YMR205C, strain PFK2 (second series), stronger effect = lower value): 0.994; normalized growth (locus YMR277W, strain FCP1, stronger effect = lower value): 0.992; normalized growth (locus YNL006W, strain LST8, stronger effect = lower value): 0.987; normalized growth (locus YNL020C, strain ARK1, stronger effect = lower value): 1; normalized growth (locus YNL161W, strain CBK1, stronger effect = lower value): 0.98; normalized growth (locus YNL183C, strain NPR1, stronger effect = lower value): 1.09; normalized growth (locus YNL207W, strain RIO2, stronger effect = lower value): 0.984; normalized growth (locus YNL222W, strain SSU72, stronger effect = lower value): 0.992; normalized growth (locus YNL307C, strain MCK1 (second series), stronger effect = lower value): 1; normalized growth (locus YOL078W, strain AVO1, stronger effect = lower value): 0.996; normalized growth (locus YOL136C, strain PFK27, stronger effect = lower value): 1.01; normalized growth (locus YOR061W, strain CKA2, stronger effect = lower value): 1.01; normalized growth (locus YOR119C, strain RIO1, stronger effect = lower value): 1.08; normalized growth (locus YOR231W, strain MKK1, stronger effect = lower value): 0.985; normalized growth (locus YOR329C, strain SCD5, stronger effect = lower value): 0.986; normalized growth (locus YPL031C, strain PHO85, stronger effect = lower value): 1.02; normalized growth (locus YPL153C, strain RAD53, stronger effect = lower value): 1.02; normalized growth (locus YPL204W, strain HRR25, stronger effect = lower value): 0.982; normalized growth (locus YPL209C, strain IPL1, stronger effect = lower value): 0.983; normalized growth (locus YPL256C, strain CLN2, stronger effect = lower value): 0.888; normalized growth (locus YPR025C, strain CCL1, stronger effect = lower value): 0.987; normalized growth (locus YPR106W, strain ISR1, stronger effect = lower value): 0.99; normalized growth (locus YPR111W, strain DBF20, stronger effect = lower value): 0.975; normalized growth (strain NNK1, stronger effect = lower value): 0.983; normalized growth (strain TSCII, stronger effect = lower value): 0.984
